Results taken from PubChem BioAssay AID651599 (National Center for Advancing Translational Sciences (NCATS), 2012).
Inconclusive results are not listed. A call without a number means that no potency is given here. Calls of active or inactive are those of the source. Calls come from the whole dose curve; as a rule, active = well fitted inhibition curve with a large enough effect; inconclusive = small, poorly fitted or top-dose-only effect; inactive = no such curve, though single readings can be large or run the other way.

biological target: Tumor susceptibility gene 101 protein (Homo sapiens) (UniProt Q99816); assay: qHTS Assay for Iinhibitors of HIV-1 Budding by Blocking the Interaction of PTAP/TSG101: Hit Validation in TR assay; settings: Tsg101 binding domain + Texas Red-labeled PTAP peptide, fluorescence polarization, 20 min; series mostly up to 57.5 µM
Sequence (Q99816 whole entry, looked up, the tested form may be a part): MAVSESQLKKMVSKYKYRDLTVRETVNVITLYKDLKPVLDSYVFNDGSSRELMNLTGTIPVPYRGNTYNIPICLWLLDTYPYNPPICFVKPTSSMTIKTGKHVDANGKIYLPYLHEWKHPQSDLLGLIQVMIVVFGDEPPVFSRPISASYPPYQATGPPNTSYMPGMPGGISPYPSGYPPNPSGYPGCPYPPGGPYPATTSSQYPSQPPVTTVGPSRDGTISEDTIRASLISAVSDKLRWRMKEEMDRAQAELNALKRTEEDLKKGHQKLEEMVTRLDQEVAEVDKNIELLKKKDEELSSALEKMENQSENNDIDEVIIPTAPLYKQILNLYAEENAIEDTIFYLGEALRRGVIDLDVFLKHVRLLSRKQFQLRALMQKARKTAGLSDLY
Source text: Stages of the HIV-1 replication cycle, specifically virus assembly and release, provide underexploited targets for the development of novel antiviral inhibitors. The late stages of HIV-1 replication are mediated by the Gag precursor protein, Pr55Gag. Expression of Pr55Gag is both necessary and sufficient for the production of virus-like particles from Gag-expressing cells. The Gag protein hijacks key host proteins involved in endocytic machinery of the host cell to promote endosomal processing and viral budding. The budding process requires a direct interaction between a […] (PTAP) motif in the p6 domain of Gag and the cellular endosomal sorting protein known as Tsg101. In this way, the Gag PTAP motif promotes the host cells to recruit viral particles to the plasma membrane where the new viral particles are released, effectively turning the host cells into viral factories. A fluorescence anisotropy assay has been developed to quantitatively measure the PTAP-Tsg101 interaction which can be used to screen for inhibitors of this interaction.
This hit validation assay is similar to the primary assay but uses the Texas Red label instead of FITC.
NIH Molecular Libraries Probe Production Network [MLPCN]
NIH Chemical Genomics Center [NCGC]
PI Name: Dr. Eric Freed, NCI
Two uL of the Tsg101 binding domain in buffer (10 mM HEPES pH 7.5; 0.15 M NaCl, 0.01% Tween 20; 3 mM EDTA;0.1 mM TCEP) was dispensed into Greiner black MB 1536-well plates (final concentration 10 uM). Then, 23 nL of compounds or DMSO were delivered to each well using a pin tool. Finally, 2 uL of a TR-labeled peptide containing the PTAP motif (1) in the same buffer was dispensed (50 nM final concentration) and the binding was allowed to proceed for 20 min. at r.t. Fluorescent polarization was determined using TR excitation and polarized emission filters on a Perkin Elmer Viewlux.
Keywords: Tsg101, PTAP, Gag, HIV, fluorescent polarization, MLSMR, MLPCN, NIH Roadmap, qHTS, NCGC
Potency is the fitted concentration of half-maximal effect.

Row | Compound | Potency
1 | CCOC(=O)[C@]1(C#N)[C@@H]2C=CC(C(C)=O)=CN2[C@@H](C(N)=O)[C@@H]1c1ccsc1 | inactive
2 | CC(C)C[C@H]1C(=O)N2CCCC2[C@]2(O)O[C@](NC(=O)[C@@H]3C=C4c5cccc6[nH]cc(c56)CC4N(C)C3)(C(C)C)C(=O)N12 (stereo partly specified) | inactive
3 | CC(C)C[C@H]1C(=O)N2CCC[C@H]2[C@]2(O)O[C@](NC(=O)[C@@H]3C=C4c5cccc6[nH]cc(c56)C[C@H]4N(C)C3)(C(C)C)C(=O)N12 | inactive
4 | CCN(CC)C(=O)Cn1cc(C=C2C(=O)N(C)C(=O)N(C)C2=O)c2ccccc21 | inactive
5 | CC1=C[C@@H]2c3cccc4[nH]cc(c34)C[C@H]2N(C)C1 | inactive
6 | N#CCN1CCN(c2ccc(C(F)(F)F)cc2)CC1 | inactive
7 | CN1CCN(c2ccc([N+](=O)[O-])c3no[n+]([O-])c23)CC1 | inactive
8 | CN1CC=C2C(C#N)=C(N)C(C#N)(C#N)C(c3ccncc3)C2C1 (stereo unspecified) | inactive
9 | COc1ccc(N2C(=O)NC(=O)/C(=C\c3cn(C)c4ccccc34)C2=O)cc1 | inactive
10 | COc1cccc2c1C(=O)c1c(O)c3c(c(O)c1C2=O)CC(O)(C(C)=NO)CC3OC1CC(N)C(O)C(C)O1 (stereo unspecified) | inactive
11 | Cc1cc(N2CCCC2)ccc1C=C(C#N)C#N | inactive
12 | CC1=NCCc2c1[nH]c1cc(O)ccc21 | inactive
13 | C=CCN1CCC2(C)c3cc(O)ccc3CC1C2C (stereo unspecified) | inactive
14 | CCN(CC)c1ccc(N=Cc2c(O)n(-c3ccc(OC)cc3)c(=O)[nH]c2=O)cc1 | inactive
15 | CCOC(=O)c1c(/N=C/c2c(O)n(-c3ccccc3F)c(=S)[nH]c2=O)sc2c1CCCC2 | inactive
16 | CCOC(=O)C1CCCN(c2ccc([N+](=O)[O-])c3nonc23)C1 (stereo unspecified) | inactive
17 | O=C1NC(=O)N(c2ccc(F)cc2)C(=O)/C1=C/c1ccc2c(c1)CCCN2Cc1ccccc1 | inactive
18 | Nc1ccc2nonc2c1[N+](=O)[O-] | inactive
19 | CN1/C(=C\C=C2C(=O)NC(=S)NC2=O)C(C)(C)c2ccccc21 | inactive
20 | O=[N+]([O-])c1ccc(NCc2ccccc2)c2nonc12 | inactive
21 | Nc1cc2nc3ccccc3nc2cc1N | inactive
22 | C#CCN1C(=O)S/C(=C\c2ccc(N3CCOCC3)cc2C)C1=O | inactive
23 | Nc1ccc2ccc3cccc[n+]3c2c1 | 16.3 µM (active)
24 | O=c1cc(C(F)(F)F)c2cc3c4c(c2o1)CCCN4CCC3 | inactive
25 | N#CC(C#N)=Cc1ccc(-c2ccccc2F)o1 | inactive
26 | CN1Cc2c(c(C#N)c(N)n(C)c2=S)CC1(C)C | inactive
